This passage reports activity change results from PubChem BioAssay AID743279 (National Center for Advancing Translational Sciences (NCATS), 2014).

Structures are written as SMILES. Out of some 360,000 compounds screened, about 17,000 (4.7%) were called active. About 5% were inconclusive and are not listed. This is one part of a sample in which actives are shown more often than they occur. No stated cut-off is given here; in the data, active means activity change below about -50%; inconclusive means mostly about -30% to -49%; inactive means weaker than that.
On the % scale 0 is the no-effect control and ±100 the full control effect.

This test can be described thus: qHTS for Inhibitors of Inflammasome Signaling: IL-1-beta AlphaLISA Primary Screen. The following applies: THP-1 LPS/ATP IL-1B secretion, 16 h; at 57.5 µM, hits give low values. An outline of the steps:
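Secreted IL-1B measured by AlphaLISA bead assay after 16 h compound exposure of THP-1 cells; compounds (final up to 57.5 uM) added 1 h before LPS (250 ng/mL) and ATP (1.25 mM) stimulation; lower signal means less secretion.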
For the compound `COc1ccc(NC(=O)N2CCCC(C(=O)Nc3ccccc3OC)C2)cc1` (stereo not drawn), the activity change was -1.11% (inactive).

For `N#Cc1c(N)nc2c(c1N)CC(C(F)(F)F)O2` (stereo not drawn), the activity change was 16.5% (inactive). `COc1ccc(-c2nnc(SC(C)C(=O)NC3CC3)o2)cc1` (stereo not drawn): the activity change was -5.66% (inactive).

As to `Cc1csc(=O)n1CCC(=O)OCC(=O)Nc1ccc(N2CCOCC2)cc1`, the activity change is 0% (inactive). Next, `COc1ccc(NC(=O)c2cc(=O)[nH]c3ccccc23)cc1S(=O)(=O)N1CCOCC1`: -13.1% (inactive). To `CC(=O)Nc1cccc(NC(=O)c2ccc3c(c2)CCN3S(C)(=O)=O)c1` belongs -15.8% (inactive); to `CCCC(C(=O)OCCN(CC)CC)(c1ccccc1)c1ccccc1`, -14.1% (inactive); to `CN(C)C1CN(Cc2cn(Cc3ccccc3)nn2)S(=O)(=O)C1` (stereo not drawn), -13.3% (inactive). Next, `COc1ccc(NC(=O)C(c2ccncc2)n2c(=O)c(-c3cc4ccccc4[nH]3)nc3ccccc32)cc1` (stereo not drawn): -12% (inactive); `CCN(CC)CCNC(=O)c1sc2ncn(CC(=O)Nc3ccc(C)c(Cl)c3)c(=O)c2c1C`: -75.6% (active). With `Cc1cccc(-c2cnc(C(O)c3ccc4ccccc4c3)[nH]2)c1` (stereo not drawn), the activity change is 0% (inactive). For `COc1ccc(NC2CCCN(C(=O)c3ccccc3-c3ncc[nH]3)C2)cc1` (stereo not drawn), the activity change was 20.4% (inactive). To `CC(C)(C)OC(=O)NC(Cc1ccccc1)C(=O)NC(CSC1CCCCO1)C(=O)NN` (stereo not drawn) belongs -12% (inactive); to `CCOCCCNC(=O)C(NC(=O)Cc1c[nH]c2ccccc12)c1ccc(OC)cc1` (stereo not drawn), 10.6% (inactive); to `OC(COc1ccccc1)CN1CCN(c2cccc(Cl)c2)CC1` (stereo not drawn), 14.3% (inactive). To `CCc1nc(C)cn1S(=O)(=O)c1cc(OC)c(C)cc1C` belongs 30.3% (inactive). For the compound `CCOC(=O)[C@@H]1[C@H]2COc3ccc(Br)cc3[C@H]2N2C(=O)N(c3ccc(Cl)cc3)C(=O)[C@@]12C`, the activity change was 8.14% (inactive). Consider `CC(C)(C)CC(=O)Nc1nc(C(N)Cc2ccc(C(F)(F)F)cc2)cs1` (stereo not drawn), for which the activity change is -83.8% (active).

For the compound `CCOC(=O)C1(C)CCCN(C(=O)c2ccc(N(C)C)cc2)C1` (stereo not drawn), the activity change was 9.68% (inactive). Next, `O=C1N[C@@H](c2ccccc2)COC(=O)[C@H](Cc2ccc(F)cc2)C/C=C\C[C@@H]1CC(=O)N(CCO)Cc1ccccc1`: -68.1% (active); `CC(=O)OC1CCC2C3CCC4=C(CC(F)C(=O)C4)C3CCC12C` (stereo not drawn): 5.77% (inactive).

On to `O=C(Nc1cccc(S(=O)(=O)Nc2ccc(Cl)cc2)c1)c1ccc2c(c1)OCCO2`, for which the activity change is -81.3% (active). On to `COC(=O)c1c(NC(=O)CN2C(=O)NC(CCc3ccccc3)C2=O)sc2c1CCCCC2` (stereo not drawn), for which the activity change is -15.4% (inactive). `CCOC(=O)c1c(C)nc2c(c1C)c(=O)oc1ccccc12`: the activity change is 7% (inactive).

Consider `CCN(CC)CCN(C(=O)c1cccc([N+](=O)[O-])c1)c1nc2ccc(OC)cc2s1`, for which the activity change is -20.4% (inactive). Next, `C[C@@H]1CN([C@@H](C)CO)C(=O)c2cc(NS(C)(=O)=O)ccc2O[C@@H](C)CCCCO[C@H]1CN(C)C(=O)Nc1ccc2c(c1)OCO2`: -2.98% (inactive). Next, `Nc1cc(=O)c2[nH]cnc2[nH]1`: 17.6% (inactive). Next, `COCCN(C(=O)C(C)C)c1nnc(-c2ccc(C(C)(C)C)cc2)s1`: -83.8% (active); `O=C(Cc1cccc2ccccc12)NNC(=O)Nc1ccc(Cl)cc1`: -50% (active). As to `Cc1ccc(S(=O)(=O)NN=C2CC(C)(C)CC(=O)C2(C)C)cc1`, the activity change is 0.854% (inactive). Next, `O=C(NCc1nnnn1-c1ccc(Cl)cc1)c1ccc([N+](=O)[O-])o1`: -76.1% (active); `CC1(C(=O)Nc2cccnc2)Cc2c(-c3ccccc3)ccnc2O1` (stereo not drawn): -18% (inactive); `CCOC(=O)CSc1ccccn1`: 3.79% (inactive). `CC(Cc1cccs1)N(Cc1ccc(Cl)cc1)C(=O)c1ccncc1` (stereo not drawn): the activity change was 20.4% (inactive). Take `CC1(C)CC(=O)C=C(c2ccccc2CO)C1=O`: the activity change is 22.9% (inactive). Next, `Cc1[nH]c(C)c(S(=O)(=O)N2CCC(C)CC2)c1C(=O)N1CCCC1`: -16.2% (inactive); `CC(=O)Nc1ccc(C(=O)/C=C/c2ccc[nH]2)cc1`: -9.5% (inactive).

Turning to `COC(=O)c1ccc(Oc2nc(Nc3ccc(F)cc3)nc(N3CCCC3)n2)cc1`, the activity change was -60.2% (active). To `COc1ccc(Oc2cn[nH]c2-c2ccc(OC)cc2O)cc1` belongs -82.8% (active); to `COc1ccc(CCNC(=O)Nc2ccc3c(c2)c(=O)n(C)n3C)cc1OC`, -16.8% (inactive). To `COc1ccc(C/C(N)=N/OC(=O)c2ccco2)cc1OC` belongs 9.63% (inactive); to `CC(=NC1CCN(Cc2ccccc2)CC1)c1c(O)[nH]c(=O)[nH]c1=O`, 4.26% (inactive); to `O=C(/C=C/Sc1ncn[nH]1)c1ccc(Cl)cc1`, -118% (active). To `COC(=O)c1c(C)[nH]c(C(=O)/C=C/c2ccc(Cl)cc2)c1C` belongs -3.64% (inactive); to `CCOC(=O)c1c(C(C#N)C#N)cc(C)nc1C`, 17.2% (inactive); to `CCc1nc2c(OCCc3cccc(OC)c3)cccn2c1N(C)C(=O)c1ccc(C)cc1`, -7.64% (inactive).

As to `Cc1cccc(C2c3c(n(C)c(=O)n(C)c3=O)N=C3c4ccccc4C(=O)C32)c1` (stereo not drawn), the activity change was 13.5% (inactive).

With `CCOc1cc2ccccc2cc1C(=O)Nc1ccccn1`, the activity change is 9.73% (inactive).

For `COc1cc(OC)cc(C(=O)NNC(=O)Cc2cccs2)c1`, the activity change is -1.89% (inactive). For the compound `CCN(CC(=O)Nc1c(F)cccc1F)C(=O)c1ccc(-c2ccc(C(C)=O)cc2)o1`, the activity change is -9.45% (inactive).

For the compound `CCc1cc(C(=O)c2ccc(OC)cc2)c(NC(=O)CN2CCN(C)CC2)s1`, the activity change is -54.3% (active). To `CCOc1ccc(CC(=O)NC2CCN(Cc3ccccc3)CC2)cc1` belongs 0% (inactive); to `O=C(OCc1cn(-c2ccc(Cl)c(Cl)c2)nn1)c1ccccc1Cl`, -2.76% (inactive).
